Assay results taken from PubChem BioAssay AID651871 (Sanford-Burnham Center for Chemical Genomics, 2012).
Values joined by “and” are separate entries in the source; they are usually repeats but may differ in a detail not shown here. Equal values may be shown once.

The compounds below were run on HL-1 (assay: cardiomyocyte survival under oxidative or metabolic stress – cell-based, panel, H9c2 and HL-1, ATP luminescence, set 2, SAR follow-up (AID 651871;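 also: cells exposed to stressor for 2 h before ATP readout; reference of the scale not given here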)). Conditions: H9c2/HL-1 cardiomyocytes, 2-deoxyglucose stress, with 2-deoxyglucose; run 1, at 79 µM (top of the series).
For COc1ccc2c(c1OC)C(=O)N1c3ccccc3C(=O)N(Cc3cccc(Cl)c3Cl)C21 (stereo not drawn), the activity (protection/inhibition) was 41.2% and 40.9% and -9.68%.
Compound COc1ccc2nc(-c3cc(OC)c(OC)c(OC)c3)cc(C(=O)NCC(=O)Nc3ccc(C(C)=O)cc3)c2c1 has an activity (protection/inhibition) of 115%.
With CCOC(=O)c1cccc(NC(=O)CNC(=O)c2cc(-c3cc(OC)c(OC)c(OC)c3)nc3ccccc23)c1 the activity (protection/inhibition) was 101%.
